SMILES strings stand for the structures. In all, about 190,000 compounds went through this assay and about 10 (0.005%) were called active. Only a sample is shown. Unmarked numbers belong to inactive results.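 Rule for the calls: active = activation factor of 2 or more at 20 µM, relative to plate controls; inactive = the rest.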

The results in this text go back to PubChem BioAssay AID1214 (Sanford-Burnham Center for Chemical Genomics, 2008).

The target of the assay is Mannose-6-phosphate isomerase (Homo sapiens) (UniProt P34949). The experiment in a line: MPI enzyme activity enhancement – biochemical, fluorescence intensity, near-Km mannose 6-phosphate, primary screen (AID 1214). Conditions: purified human PMI, coupled resazurin fluorescence, 20 min; at 20 µM; active compounds read high; 1 = vehicle control, 0 substrate-free wells. Background: The colour change of resazurin is a common sign of viable cells or microbes.
Chain of Mannose-6-phosphate isomerase (Homo sapiens) (P34949 whole entry, looked up): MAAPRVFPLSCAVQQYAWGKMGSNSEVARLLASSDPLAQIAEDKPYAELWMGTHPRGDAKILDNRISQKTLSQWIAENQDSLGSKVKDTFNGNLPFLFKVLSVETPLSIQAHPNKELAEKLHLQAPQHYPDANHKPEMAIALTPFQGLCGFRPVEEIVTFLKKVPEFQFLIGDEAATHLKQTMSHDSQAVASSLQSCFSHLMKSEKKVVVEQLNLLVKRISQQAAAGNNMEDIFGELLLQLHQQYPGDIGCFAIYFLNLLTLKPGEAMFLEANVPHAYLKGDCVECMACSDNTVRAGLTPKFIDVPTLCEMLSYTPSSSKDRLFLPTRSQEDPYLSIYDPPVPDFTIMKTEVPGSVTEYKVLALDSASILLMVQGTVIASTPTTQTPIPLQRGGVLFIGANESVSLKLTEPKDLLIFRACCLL
For the molecule `CCOC(=O)c1c(C)[nH]c(C2=NNC(=NC(C)COC)SC2)c1C` (stereo not given), the activation factor was 1.3. For the molecule `Cc1cc(-c2n[nH]c(=S)n2-c2ccc(C)c(C)c2)no1`, the activation factor was 1. The value for `CCC(=O)Nc1c(C)n[nH]c1C` was 0.9; that for `Cc1ccc(OCc2n[nH]c(=S)n2-c2ccc(C)cc2)cc1` was 0.8; that for `CNc1nc(Nc2ccc(C)c(Cl)c2)nc(N)c1[N+](=O)[O-]` was 0.9. The value for `O=C(NCCCNc1ccc([N+](=O)[O-])cc1Cl)c1ccccc1F` was 1.1; that for `COc1ccc(/C=C(\NC(=O)c2ccc(OCC(C)C)cc2)C(=O)OCc2ccco2)cc1` was 0.9. For `O=C1CCC/C(=N\NC(=O)NC2CCCCC2)C1`, the activation factor is 0.8. The result for `O=C(CSc1ccccc1)Nc1nnc(/C=C/c2ccccc2)s1` reads 0.9. The value for `COC(=O)CNC(=O)c1ccc(OC2CCN(C(=O)C3CC3)CC2)cc1` was 0.9. The result for `COc1cc(/C=C/C(=O)N2c3ccccc3Sc3ccc(C(F)(F)F)cc32)cc(OC)c1OC` reads 0.9; that for `O=C1/C(=C\c2ccccc2Cl)SC(=S)N1CCC(=O)N1CCCc2ccccc21`, 0.9; that for `CNC(=O)NC(=O)CSc1nnc(-c2ccc(F)cc2)n1CC1CCCO1` (stereo not given), 1. `Nc1cc(C(F)(F)F)ccc1N1CCOCC1`: the activation factor was 1. As to `COc1cc(C2C(N3C(=O)c4ccccc4C3=O)C(=O)N2c2ccc(C)c(C)c2)cc(OC)c1OC` (stereo not given), the activation factor was 0.9.

Consider `OCC(CO)(CO)NCc1ccc(-c2ccccc2)cc1`, for which the activation factor is 1. The result for `COc1ccc(Cl)cc1-n1c(C)cc(C(=O)OCC(=O)N2CC(=O)Nc3ccccc32)c1C` reads 0.9; that for `COc1cc(/C=N/NC(=O)CCc2n[nH]c(=O)[nH]c2=O)ccc1O`, 0.9; that for `COc1cccc(CN(C)CC(=O)Nc2ccccc2C(=O)Nc2ccccc2)c1`, 0.9. Consider `COc1ccccc1CNC(=O)COc1ccc(C)nc1[N+](=O)[O-]`, for which the activation factor was 1.1.

`O=C(N/N=C/c1ccc([N+](=O)[O-])o1)c1cn(-c2ccccc2)nc1-c1ccc(F)cc1`: the activation factor is 1.4.

Turning to `Cc1ccc(C)c(NC(=S)NNC(=S)Nc2ccc(C(C)C)cc2)c1`, the activation factor is 0.8. The result for `N=C1C(=O)OCC1c1ccccc1NC(=O)CN1CCCCC1` (stereo not given) reads 1.1; that for `C=CCOc1c(Br)cc(/C=N\n2nnnc2N)cc1OC`, 1.1.

Turning to `O=C(Nc1cccnc1)c1cc2cc(Br)ccc2oc1=O`, the activation factor was 1. The result for `COCC(C)NC(=O)COc1nncc2ccccc12` (stereo not given) reads 1.2; that for `C=CCN1C2CCCC1CC(NC(=S)Nc1cccc(OC)c1)C2` (stereo not given), 0.9; that for `CCNC(=O)NNC(=O)C1CC(c2cccs2)=NO1` (stereo not given), 1.

In the case of `CCc1cccc(NC(=O)CCC(=O)O)c1`, the activation factor is 1.

`NC(=O)COC(=O)c1sc2cc(F)ccc2c1Cl`: the activation factor was 1.2.

On to `CCOC(=O)N1CCN(Cc2nc3ccc([N+](=O)[O-])cc3c(=O)n2-c2cccc(OC)c2)CC1`, for which the activation factor is 1. In the case of `COc1ccccc1CNC(=O)C1Cc2ccccc2C(=O)O1` (stereo not given), the activation factor is 0.9. The result for `O=C(/C=C/c1ccccc1)Oc1coc(CSc2ncccn2)cc1=O` reads 1; that for `COc1ccc(Br)cc1CN(C)CC(=O)Nc1cc(Cl)cc(Cl)c1`, 0.8; that for `Cc1ccc(/C([O-])=C(/C(=S)NCc2ccco2)[n+]2ccccc2)cc1[N+](=O)[O-]`, 1. Consider `CN(C)/C=C(/C(=O)c1ccc(F)cc1)S(=O)(=O)c1ccc(F)cc1`, for which the activation factor was 1.2. As to `O=S(=O)(c1ccc2c(c1)OCCO2)N1CCc2ccccc21`, the activation factor was 0.9. The result for `N#C/C(C(=S)Nc1ccccc1)=C1/NN=C(N2CCOCC2)N1c1ccccc1` reads 1; that for `CCN(CC)S(=O)(=O)c1ccc(N2CCOCC2)c(NC(=O)C2COc3ccccc3O2)c1` (stereo not given), 1; that for `COc1ccc(NC(=O)CN(Cc2ccccc2)S(C)(=O)=O)cc1OC`, 0.9. Take `COc1ccccc1N(CC(=O)Nc1ccc(C(F)(F)F)cc1)S(C)(=O)=O`: the activation factor is 1. Regarding `O=C(Cc1cccs1)N(CC1CCCO1)C1(C(=O)NC2CCCCC2)CCCCC1` (stereo not given), the activation factor was 1.1. The result for `O=C(OCC1O[C@@H](OC(=O)c2cc(O)c(O)c(O)c2)[C@@H](OC(=O)c2cc(O)c(O)c(O)c2)[C@@H](OC(=O)c2cc(O)c(O)c(O)c2)[C@@H]1OC(=O)c1cc(O)c(O)c(O)c1)c1cc(O)c(O)c(O)c1` (stereo not given in full) reads 0.4; that for `CC[n+]1c(C)n(-c2ccccc2)c2ccc(NC(C)=O)cc21`, 0.5.

For `Cc1c(C(=O)Nc2cccc(Cl)c2)cn2c(nc3ccccc32)c1C#N`, the activation factor was 1.1.

As for `O=C(NCC(=O)N(CC1CCCO1)C(C(=O)NC1CCCCC1)c1ccccc1)c1ccco1` (stereo not given), the activation factor is 1.1. The result for `CC(C)(C)C1CCC(=NNC(=O)c2cc(-c3ccccc3)n[nH]2)CC1` (stereo not given) reads 1; that for `O=C(CSc1cccc[n+]1[O-])NCCCc1ccccc1`, 1; that for `O=c1cc(CO)oc(C(Nc2cccc([N+](=O)[O-])c2)c2ccccn2)c1O` (stereo not given), 1. The result for `O=S(=O)(ON(c1ccccc1)S(=O)(=O)c1ccccc1)c1ccccc1` reads 1.1. For the molecule `COc1ccc(CCNC(=O)COC(=O)C2CCCCC2)cc1`, the activation factor is 0.9. The value for `NS(=O)(=O)c1ccc(NC(=S)NC(=O)c2cccnc2)cc1` was 1; that for `CCCCN1C(=O)/C(=C/C=C2/C=Cc3ccccc3N2CC)SC1=S` was 0.7. In the case of `CCOC(=O)c1ccccc1NC(=S)N1CCC(C(N)=O)CC1`, the activation factor is 1. On to `O=C(CN1C(=O)/C(=C\c2ccccc2F)SC1=S)Nc1nc2ccccc2s1`, for which the activation factor is 0.8. `COC(=O)C(=Nc1ccccc1)/C(C(=O)C(=O)N(C)c1ccccc1)=C(\O)c1ccc(Cl)cc1`: the activation factor was 1.2. The value for `COC(=O)C1=C(N)Oc2c(oc(CO)cc2=O)C1c1c(F)cccc1Cl` (stereo not given) was 1.1.

`O=C(CCC1CCCN(C(=O)Cc2ccc(F)cc2)C1)N1CCN(c2ccccn2)CC1` (stereo not given): the activation factor was 1. As to `CCOC(=O)CCCNC(=O)COC(=O)/C=C/c1ccc2c(c1)OCO2`, the activation factor was 1.1. Consider `COc1ccc(CCNC(=O)c2ccc(CS(=O)(=O)c3ccc(Br)cc3)o2)cc1OC`, for which the activation factor is 1. In the case of `CC(C)CCN1CCN(C/C=C/c2ccco2)CC1CCO` (stereo not given), the activation factor was 0.8.

For the molecule `CCOC(=O)c1ccc(NNC(C)=O)c([N+](=O)[O-])c1`, the activation factor was 0.9. Regarding `CC(=O)c1ccc(NC(=S)N(Cc2ccccc2)C(C)C2CC2)cc1` (stereo not given), the activation factor was 0.8. On to `O=C(CN1CCCC1)N1CCN(c2ccccc2)CC1`, for which the activation factor is 0.8. The result for `O=C(CC1C(=O)NCCN1Cc1ccc(-c2ccccc2)cc1)NCc1ccncc1` (stereo not given) reads 1; that for `CCOc1ccc(-n2c(SCC(=O)NC3CCS(=O)(=O)C3)nnc2-c2cccnc2)cc1` (stereo not given), 1. Take `O=C(Nc1ccc(N2CCOCC2)cc1)c1ccc2c(c1)OCO2`: the activation factor is 0.9. Regarding `CCC1CCCCN1C(=O)CSc1nc(C)cc(C)n1` (stereo not given), the activation factor is 1.

On to `CCCOC(=O)c1ccc(N2C(=O)c3ccccc3C2=O)cc1`, for which the activation factor was 1. The result for `O=C(CSc1ccc([N+](=O)[O-])cn1)Nc1ccc(N2CCOCC2)c(Cl)c1` reads 1.

As for `COc1ccc(-c2cc(C(=O)NCCCn3ccnc3)no2)cc1`, the activation factor is 1. The value for `Cc1cccc(C)c1NC(=S)N(Cc1cccnc1)Cc1ccccc1Cl` was 0.9; that for `COc1ccc(/C=C/CN2CCCC(C(=O)c3cc(F)ccc3F)C2)cc1` (stereo not given) was 1. For `O=c1c2sccc2nc(SCc2cc(=O)n3ccccc3n2)n1-c1ccc(Br)cc1`, the activation factor was 0.9. Turning to `O=C1CS(=O)CN1c1ccc(Oc2ccccc2)cc1` (stereo not given), the activation factor is 1. Regarding `CC(=C/c1ccccc1)/C=N/NC(=O)c1cc(C)oc1C`, the activation factor is 0.9. For `CN1C(=O)C(CC(=O)Nc2ccccc2)S/C1=N/c1nccs1` (stereo not given), the activation factor was 1. With `CC(/C=C/C1(O)C(C)CC(=O)CC1(C)C)OC1OC(CO)C(O)C(O)C1O` (stereo not given), the activation factor was 0.9.

Turning to `CCN(C(=O)COC(=O)c1ccc(COc2ccc3c(C)cc(=O)oc3c2)cc1)C1CCS(=O)(=O)C1` (stereo not given), the activation factor is 1. The result for `CCOC(=O)c1cc2c(=O)n3ccccc3nc2n(CC(C)C)c1=NC(=O)c1c(-c2c(F)cccc2Cl)noc1C` reads 1. The result for `CCOc1ccc2nc(NCCNC(=O)C(C)(C)C)c(C)cc2c1` reads 1; that for `Cc1cccc(N(C(=O)Cc2cccs2)C(C(=O)NCc2ccco2)c2ccncc2)c1` (stereo not given), 0.9; that for `COc1ccc(Cl)cc1NC(=O)NC(C)C(C)(C)C` (stereo not given), 0.9. The value for `CC(C)CCN1CCN(Cc2cn[nH]c2C2CCCCC2)CC1CCO` (stereo not given) was 1; that for `Cc1cccc(NC(=O)/C=C/c2ccc3c(c2)OCO3)n1` was 0.9; that for `CC1=CC(=C(C#N)c2nc3ccccc3s2)C=C(C)N1c1ccc(F)cc1F` was 0.7. In the case of `COc1cccc(/C=C/C(=O)Nc2ccc3c(c2)OCCO3)c1`, the activation factor was 1.1. On to `Cc1c(NC(=S)NCc2ccc(F)cc2)cccc1[N+](=O)[O-]`, for which the activation factor is 0.8. The result for `Cc1ccc(-c2nn(-c3ccccc3)cc2/C=C/C(=O)Nc2cccc(S(N)(=O)=O)c2)cc1` reads 0.9; that for `COc1ccc(NC(=S)N2CCCC(CO)C2)c(OC)c1` (stereo not given), 1; that for `COC(=O)c1c(C(=O)OC)c(-c2cccc(C)c2)n2c1CS(=O)C2` (stereo not given), 0.9. Consider `CCOC(=O)C1(O)CC(C)=NN1C(=O)c1cccc(Br)c1` (stereo not given), for which the activation factor is 1.1. In the case of `Cc1ccc(-n2cc(CN(C)Cc3nccn3C)c(-c3cccc(C)c3)n2)cc1`, the activation factor was 0.8. Take `O=C(CCNC(=O)c1ccc([N+](=O)[O-])cc1)Nc1ccccc1N1CCOCC1`: the activation factor is 1. The value for `CCCC(O)(CCC)C(=O)NN(C(=O)CCl)c1cccc(C)c1` was 1.1.
